# Hits are enriched below; roughly 4.2% of the tested compounds scored in any of these assays.
# Wnt act = Wnt/beta-catenin pathway activators, primary screen, cell-based, plate reader, single point | activation, % at 9.35 µM | hit rate 1.2% among 300,000 | Wnt/beta-catenin reporter cell assay, activator | AID 743398, 2014; in the data active means activation above about 30%, passing the limit was not always enough; inconclusive means no clear call, values can overlap the other calls
# GAA850 FXN act = FXN promoter activators, primary screen, cell-based, luciferase luminescence, HEK293 lucGAA850. HEK293 lucGAA850 FXN promoter luciferase reporter, 24 h; percent of 10 µM SAHA response. activation, % at 6 µM. hit rate 0.56% among 360,000. AID 540364, 2011;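 active means activation above the average of all compounds screened plus 3 SD, cutoff fixed separately per campaign, cut at about 7.5% in these data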
# AHR act = AHR activators, primary screen, cell-based, luminescence, luciferase reporter, human; AHR-responsive luciferase reporter cells; Aryl hydrocarbon receptor (Homo sapiens), P35869; activation, % at 5 µM; hit rate 2.5% among 320,000; in the data active means activation above about 47%
# MITF TRPM1 HTS = activators of MITF-driven TRPM1 promoter reporter, primary screen, cell-based, SK-MEL-5, luciferase, single point; activation, % at 12.5 µM; SK-MEL-5 TRPM1-promoter luciferase, 24 h; % of positive control, neutral wells = 0; AID 588334, 2011; hit rate 0.75% among 300,000;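 active means mean activation of at least 80% with every replicate also reaching 80%; inconclusive means mean reaches 80% but some replicate falls short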
# esBAF inh = Bmi1 luciferase reporter increase in mESCs, primary screen, esBAF inhibitor project, mouse ES cells, Bmi1 luciferase knock-in, single point | 24 h; 100% = twice the neutral-well signal | reporter increase, % at 12.5 µM | hit rate 2% among 350,000 | AID 602393, 2012; in the data active means activation above about 40%; inconclusive means no clear call, values can overlap the other calls;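 further: a rise in the Bmi1 reporter signal indicates esBAF inhibition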
# Hits are given with their value; - = inactive; ? = inconclusive; . = no result given.
SMILES,Wnt act,GAA850 FXN act,AHR act,MITF TRPM1 HTS,esBAF inh
C[C@H](CO)N1C[C@H](C)[C@@H](CN(C)S(C)(=O)=O)Oc2ccc(NS(=O)(=O)c3cccs3)cc2CC1=O,.,.,.,.,-
Cc1occc1-c1nc(-c2ccccn2)no1,-,-,-,-,-
C[C@@H]1CCCCO[C@@H](CN(C)Cc2ccncc2)[C@@H](C)CN([C@@H](C)CO)C(=O)c2cc(NC(=O)Cc3ccccc3)ccc2O1,.,.,.,.,-
COc1ccc(CNC(=O)C[C@@H]2CC[C@@H](NC(=O)c3ccc4c(c3)OCO4)[C@@H](CO)O2)cc1,.,.,.,.,-
O=C(Nc1ccc(OC(F)(F)F)cc1)c1n[nH]c(Cn2cncn2)n1,81,-,-,.,-
Cc1ccc(-c2cc(=O)c3cc(F)ccc3[nH]2)cc1,-,-,-,-,-
Cc1ccc(C(=O)Nc2ccc3c(c2)OCO3)cc1S(=O)(=O)N1CCOCC1,-,-,-,-,.
CC1=CC(C)(C)N=C(Nc2ccc(C)cc2)S1,-,-,-,-,46.0
Clc1nc(-c2ccccc2)c2ccccc2n1,-,-,-,-,-
O=C(OCc1csc(-c2ccccc2)n1)c1cccs1,-,-,-,.,-
CSCc1ccc(C(=O)Nc2cccc(C)c2C)cc1,34.2,-,-,111.9,.
O=C(NCCc1ccccc1)c1cccc(Br)c1,-,-,-,.,53
Cc1cccnc1Nc1nc(-c2ccc(O)cc2)cs1,.,-,-,101,58
O=C(C[C@H]1CC[C@H]2[C@@H](COC[C@@H](O)CN2S(=O)(=O)c2cccc(Cl)c2)O1)NCCCN1CCOCC1,.,.,.,.,-
O=C(c1ccc(F)cc1)N1CCC(c2ccccc2)C1 (configuration not stated),34,-,-,.,-
c1ccc(C2OCC3(CO2)COC(c2ccccc2)OC3)cc1 (configuration not stated),-,-,-,.,-
Cc1ccc(-n2ncc3c(NCc4ccccn4)ncnc32)c(C)c1,.,-,-,-,-
Cc1cc(C(=O)COC(=O)C2=COCCO2)c(C)n1-c1cccc(F)c1,-,-,-,107.3,54.7
O=C1C(c2ccnc3ccccc23)=C(O)c2ccccc21,.,-,53.9,-,-
O=C1N/C(=C/c2ccc(N3CCOCC3)o2)C(=O)N1c1cccc(Cl)c1,-,8.9,-,-,.
CC(C)CCn1cnc2c(sc3nc4c(cc32)CSC(C)(C)C4)c1=O,-,-,-,85,.
O=C(c1ccc(F)cc1)c1cc2ccccc2o1,65.3,-,-,?,63.9
CCCn1nnc(NC(=S)NC(=O)c2ccc(-c3ccc(Br)cc3)o2)n1,-,-,-,.,-
Cc1cc(C(=O)COC(=O)c2ccc(O)cc2O)c(C)n1C(C)C,53,-,-,85,61
Cc1cccc(CC(C)NC(=O)c2cc(COc3ccc(F)cc3F)on2)n1 (configuration not stated),-,-,-,-,42
SMILES,Wnt act,GAA850 FXN act,AHR act,MITF TRPM1 HTS,esBAF inh
O=c1c2sc(-c3ccccc3)cc2nc2n1CCC2,-,-,-,-,.
COc1ccccc1OCc1cc(C(=O)N(C)CCC2CCOCC2)no1,40.1,-,.,.,54.1
O=C(O)c1ccc(COc2ccc(/C=N/NC(=O)c3cccs3)cc2)cc1,-,-,-,-,-
Cc1ccc(C(=O)NNC(=O)c2ccc3ccccc3c2)cc1,-,-,.,-,67
O=C(Cn1c(=S)[nH]c2ncccc2c1=O)NCCc1ccccc1,-,.,56.9,.,.
CCCCc1nc2cc(C(=O)N3CCCC(OCCC)C3)ccc2o1 (configuration not stated),-,-,-,?,64
Clc1cccc(Nc2ncnc3c2cnn3-c2ccccc2)c1,-,-,-,-,64.5
O=C(C[C@H]1CC[C@H](NC(=O)C2CCOCC2)[C@@H](CO)O1)Nc1ccc(-c2ccccc2)cc1,.,.,.,.,-
Cc1noc(C)c1NC(=O)Nc1ccc2c(c1)CC(=O)N([C@H](C)CO)C[C@H](C)[C@@H](CN(C)Cc1ccc3c(c1)OCO3)O2,.,.,.,.,-
Cc1ccc(OCc2nc(-c3cccnc3)no2)cc1C,-,-,-,-,37
C[C@@H]1CN([C@@H](C)CO)C(=O)CCCn2cc(nn2)CO[C@@H]1CN(C)C(=O)NC1CCCC1,.,.,.,.,-
O=C(Cc1ccccc1)NC(=S)Nc1ccc2oc(-c3ccccc3)nc2c1,-,.,-,.,.
